# GALR2 blocker = antagonists of human galanin receptor 2 (GALR2); O43603; GALR2-expressing cells, antagonist mode; inhibition, % at 4 µM; 140,000 tested, 0.39% active; in the data active = inhibition above about 27%;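 also: cells stimulated with galanin 1-16 at roughly its EC80; 0% = agonist challenge control and 100% = basal control without agonist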
# Target sequence (O43603 whole entry, looked up): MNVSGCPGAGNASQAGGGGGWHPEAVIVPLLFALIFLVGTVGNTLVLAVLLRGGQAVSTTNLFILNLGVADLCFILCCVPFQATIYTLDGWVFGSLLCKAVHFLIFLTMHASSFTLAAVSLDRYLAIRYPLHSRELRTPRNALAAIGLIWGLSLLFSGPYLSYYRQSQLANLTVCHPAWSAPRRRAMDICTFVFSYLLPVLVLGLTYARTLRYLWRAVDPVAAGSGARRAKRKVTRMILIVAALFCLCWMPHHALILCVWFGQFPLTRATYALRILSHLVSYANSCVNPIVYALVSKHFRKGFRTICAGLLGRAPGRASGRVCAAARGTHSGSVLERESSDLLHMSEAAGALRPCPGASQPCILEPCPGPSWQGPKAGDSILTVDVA
# S1P2 ag = agonists of human S1P2 receptor; O95136; S1P2-expressing cell line, agonist reporter read-out; activation, % at 4.5 µM; 97,000 tested, 0.46% active; AID 729; in the data active = activation above about 16%;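 also: 0% = vehicle low control and 100% = maximal reference agonist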
# S1P2 blocker = S1P2 (human) receptor antagonism. O95136. cell-based S1P2 antagonist assay, inhibition at 5 uM. inhibition, % at 5 µM. 97,000 tested, 0.21% active; in the data active = inhibition above about 45%;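 also: CRE beta-lactamase reporter cells expressing human S1P2 stimulated with S1P; 0% = agonist at EC80 alone and 100% = agonist plus reference antagonist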
# DAT uptake mod = human DAT dopamine uptake with cocaine, either direction; LLC-PK1 hDAT cells, [14C]-dopamine uptake with cocaine IC80; actives deviate in either direction; B-score at 10 µM; 110,000 tested, 1.3% active;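 active = Z score or B-score, a plate-position-corrected score, falls beyond the plate's 99.7% confidence bounds, in either direction; inactive = both scores lie inside the 99.7% bounds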;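 also: scored against the spread of the other compound wells on the same plate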
# GALR2 agonist = GALR2 (human) receptor agonism | O43603 | GALR2-expressing cells, agonist activation read-out | activation, % (test concentration not listed) | 140,000 tested, 0.48% active; in the data active = activation above about 5%, passing the limit was not always enough;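 also: 0% = vehicle buffer wells and 100% = reference agonist at full effect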
# * = called active by the depositor; / = no result given. An excerpt weighted towards active compounds, which were near 2.1% of everything screened.
SMILES,GALR2 blocker,S1P2 ag,S1P2 blocker,DAT uptake mod,GALR2 agonist
CC1=C(C(=O)OCCNC(=O)c2cccnc2)C(c2cccc([N+](=O)[O-])c2)C(C(=O)OCCN(C)C)=C(C)N1 (configuration not stated),6.7,/,/,/,-1.1
O=C(c1ccc(Cl)c(S(=O)(=O)N2CCCCCC2)c1)N1CCN(c2ccccn2)CC1,-4.5,-0.7,-14.1,2.65*,1.2
CCN(CC(=O)c1c(N)n(C)c(=O)n(C)c1=O)c1cccc2ccccc12,15.6,/,/,/,-1.1
CCOC(=O)c1cc2c(=O)n3ccccc3nc2n(CCCOC)c1=NC(C)=O,-14.5,35.2*,-55.8,/,12.9*
COc1ccc(Cn2c(-c3ccc(OC)cc3)nc3c(c(=O)c4ccccc4n3C)c2=O)cc1,3.3,/,/,/,0.7
Nc1nc(CN2CCN(c3ccc(F)cc3)CC2)nc(N2CCCc3ccccc32)n1,4.2,-4.6,-10.1,-2.65*,-1.7
CCN(CC(=O)Nc1cc(Cl)ccc1C)c1ncnc2sc(C)c(C)c12,-1.4,/,/,/,-2.2
Cc1ccc2nc(/C(C#N)=C\c3cc(C)n(-c4cccc([N+](=O)[O-])c4)c3C)[nH]c2c1,-2.9,16.9*,-40.0,0.467,2.3
COc1ccc2[nH]c3c(NCCN(C(C)C)C(C)C)ncnc3c2c1,5.8,-5.6,-10.9,1.74,0.0
CCOc1cccc(C(=O)Nc2ccc(N3CCN(S(C)(=O)=O)CC3)cc2)c1,0.8,-7.3,18.0,-0.133,0.0
O=C(N=NC(=O)c1ccco1)c1ccc2c(O)n(N3C(=O)c4ccccc4C3=O)c(O)c2c1,-3.1,/,/,/,-0.1
C=CCn1c(=N)c(C(=O)NCCCOC)cc2c(=O)n3cc(C)ccc3nc21,-14.0,18.9*,-38.1,/,16.5*
Fc1ccc(-c2nn3c(C4COc5ccccc5O4)nnc3s2)cc1 (configuration not stated),-5.2,-6.2,-9.1,/,-1.7
CCC(=O)N(CCCN(C)C)c1nc(-c2cc(OC)ccc2OC)cs1,6.5,-4.5,2.9,-0.303,-0.8
COc1cccc(-n2c(SCC(=O)N3c4ccccc4CC3C)nnc2-c2ccco2)c1 (configuration not stated),-1.5,-0.9,-10.5,2.88*,-1.7
CCOC(=O)c1ccc(NC(=O)Cn2nnc(-c3ccccc3)n2)cc1,0.5,-7.4,-13.9,0.0812,0.5
Cc1cccc(N(CC(=O)NC2CCCCC2)C(=O)CCCC(=O)Nc2ccccn2)c1,-4.3,-8.6,-9.6,2.18*,-1.0
CCC(C)(C)n1nnnc1CN(Cc1ccco1)Cc1cc2cc3c(cc2[nH]c1=O)OCO3,-11.4,1.1,7.4,0.392,-0.2
O=c1c(-c2nc3ccccc3s2)cccn1Cc1ccc(Cl)c(Cl)c1,-12.7,109.0*,-116.8,0.596,11.5*
Cc1cc(C)c2cc(CN(CCO)C(=O)Nc3ccc(F)cc3)c(=O)[nH]c2c1,-9.3,-7.7,0.2,-0.451,-1.1
COc1ccc(C(=O)c2sc(NC(C)C)nc2N)cc1OC,2.1,-1.7,7.7,0.769,-2.9
COc1cc(NC(=O)Cc2nn(C)c(=O)c3ccccc23)cc(OC)c1,17.6,-5.4,19.2,-0.188,-0.6
CCOc1ccccc1NC(=O)c1cc(CC(C)C)oc1C,-7.0,-3.5,-13.8,0.237,-3.6
O=C(/C=C/c1ccc(Cl)cc1)NCc1ccco1,1.1,/,/,/,-1.7
CCN1C(=O)C(CC(=O)Nc2ccc(Br)cc2)N(CCCc2ccccc2)C1=S (configuration not stated),-3.7,-1.3,-22.3,-0.787,-2.7
SMILES,GALR2 blocker,S1P2 ag,S1P2 blocker,DAT uptake mod,GALR2 agonist
COc1ccc(Nc2nc(Nc3ccc(OC)cc3)nc(-n3[nH]c(=O)c(C)c3C)n2)cc1,-1.7,-6.4,28.5,-0.335,73.0*
COc1cccc(Nc2nc(-c3sc(NC(=O)c4ccco4)nc3C)cs2)c1,3.2,-4.0,5.3,0.731,-1.0
c1ccc(C(c2ccccc2)N2CCN(c3nc4ccccc4n4cnnc34)CC2)cc1,-0.7,23.8*,29.2,1.07,-0.3
CC(=O)N1CCC2(CC1)C(C#N)=C(N)OC1=C2C(=O)CC(C)(C)C1,3.5,-2.4,16.6,0.222,-1.8
CC(=O)Nc1ccc(NC(=S)Nc2ccccc2)cc1,8.3,-6.7,-4.2,-1.18,-2.4
Cc1ccc(-c2nnc(N3CCN(C(=O)CSc4ncn[nH]4)CC3)c3ccccc23)cc1,7.9,-6.1,1.3,2.68*,-1.1
C=CCn1c(=N)c(C#N)cc2c(=O)n3ccccc3nc21,-6.5,9.0,-58.1,-0.0634,6.0
O=C(CSc1nnc2ccccn12)Nc1nsc(-c2ccccc2)n1,3.1,/,/,/,-2.0
Cc1ccccc1-c1nc(S(=O)(=O)c2ccc(Cl)cc2)c(NCCN2CCOCC2)o1,4.2,-8.7,7.0,1.85*,-1.6
Cc1cc(C)n(-c2nc(NCCCO)c3c4c(sc3n2)CCCC4)n1,-25.8,-0.4,3.8,0.899,35.7*
O=C(c1ccc(Br)o1)N1CCN=C1SCc1cccnc1,-8.3,-4.1,5.7,2.36*,-1.8
CC(=O)c1cccc(NS(=O)(=O)c2ccc(N/C=C\C(=O)c3ccc(C)cc3)cc2)c1,10.4,-9.1,67.2*,-0.0336,1.2
Cc1cc2n(n1)C(c1ccc3c(c1)OCO3)Nc1c(C)cccc1-2 (configuration not stated),5.3,-8.4,-6.2,3.52*,-2.9
COc1ccccc1NC(=O)CSc1ncnc2c1oc1ccccc12,13.7,24.0*,-24.9,0.312,-1.0
Cc1cccnc1Nc1nc(-c2ccc(O)c(O)c2)cs1,4.0,-5.7,10.0,4.6*,-0.5
Cc1cccn2c(=O)c(/C=C(\C#N)C(=O)NC3CCS(=O)(=O)C3)c(N3CCC(C)CC3)nc12 (configuration not stated),-19.2,/,/,/,4.5
Cn1c(SCC2CCCCC2)nnc1-c1ccncc1,-3.7,/,/,-7.89*,-1.6
Cc1cc(C)cc(NC(=O)CSc2nnc(-c3ccccc3Br)o2)c1,0.8,-4.2,3.4,-0.168,-1.1
CCc1nnc(NC(=O)c2ccc(-c3cc(C(F)(F)F)ccc3Cl)o2)s1,-4.7,-2.5,-2.5,-1.19,0.3
COc1ccc(/C=C/C(=O)c2cc(F)ccc2OC(=O)c2ccccc2)cc1OC,12.8,-3.3,-3.8,0.902,5.5*
COc1cccc(Nc2nc(-c3ccc4c(c3)OCCO4)cs2)c1,-2.2,41.1*,0.8,0.0884,-2.9
Cc1noc(C)c1CSc1nnc(-c2ccccc2)n1N,-11.3,-5.7,-7.1,-8.61*,-1.1
Cn1cnc2c1c(=O)n(CC(O)CO)c(=O)n2C (configuration not stated),-7.7,-4.6,8.2,0.0249,-1.8
NC(=O)c1ccccc1NS(=O)(=O)c1cccs1,10.3,-4.9,4.9,-3.16*,-2.4
CC(CCCC(C)(C)O)NCCO (configuration not stated),11.0,-5.1,13.1,-0.165,-1.1
CN1CCN(c2ccccc2NC(=O)c2ccc(-c3ccccc3)cc2)CC1,18.5,-5.6,8.3,4.9*,0.8
Cn1c(N)cc(=O)n(Cc2ccccc2)c1=O,6.2,/,/,-1.08,-1.7
O=C1c2cccc3c(N4CCCCC4)ccc(c23)C(=O)N1c1ccccn1,13.0,-7.9,39.1,-0.161,-1.2
